As a reminder, the inhibition is the drop in the measured response relative to a control, in per cent.

In all, about 220,000 compounds went through this assay and about 2,000 (0.91%) were called active. Inconclusive results (about 2%) are left out. Rule as the data show it: inconclusive = inhibition above about 80% without an active follow-up result; inactive = below that; test concentration not stated here. These entries were drawn from the full list. Potency and affinity values are given separately.

This assay is described as follows: M. tuberculosis H37Rv growth inhibitors, H37Rv strain (AID 1626).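 Also: bacteria incubated seven days before Alamar blue readout; 0% = bacteria only wells and 100% = bacteria with antibiotic wells.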 To be noted: active compounds read high, concentration not given here.
Consider `COc1ccc(NC(=O)COC(=O)c2cc(SC)ccc2Cl)c(OC)c1`, for which the inhibition was 10.1% (inactive).

`COc1ccc(C(C)(C)C)cc1NC(=O)COC(=O)c1ncc(Cl)c(Cl)c1Cl`: the inhibition is -2.28% (inactive).

Take `O=C1c2ccccc2C(=O)N1CC1CCCO1` (centres undefined): the inhibition was -1.11% (inactive).

As to `O=C1c2cccc3cccc(c23)C(=O)N1CC1CCCO1` (centres undefined), the inhibition is 0.46% (inactive).

Regarding `O=C1c2cccc3cccc(c23)C(=O)N1Cc1cccnc1`, the inhibition was -2.19% (inactive).

Take `O=C1c2ccc(Oc3cccc([N+](=O)[O-])c3)cc2C(=O)N1c1ccccn1`: the inhibition was -2.15% (inactive).

With `O=C1c2cccc3c([N+](=O)[O-])ccc(c23)C(=O)N1c1nccs1`, the inhibition is -1.82% (inactive).

Take `O=C1c2cccc3cccc(c23)C(=O)N1c1ccccn1`: the inhibition was 2% (inactive).

As to `O=C1c2ccc3c4c(ccc(c24)C(=O)N1Cc1cccnc1)C(=O)N(Cc1cccnc1)C3=O`, the inhibition is 7.76% (inactive).

For `Cc1ccc(N2C(=O)c3cccc4c([N+](=O)[O-])ccc(c34)C2=O)c2cccnc12`, the inhibition is -2.68% (inactive).

For `CCOC(=O)c1[nH]c2cc(OC)c(OC)cc2c1NC(=O)CN1CCN(C)CC1`, the inhibition is -4.7% (inactive).

For `COC(=O)CS(=O)(=O)c1ccc(C)cc1`, the inhibition is -7.54% (inactive).

For the molecule `CCCOC(=O)c1c(NC(=O)CCCn2nc([N+](=O)[O-])cc2C)sc(C(=O)OC)c1C`, the inhibition is -6.65% (inactive).

As for `CCOP(=O)(OCC)C(Nc1cc(Cl)cc(Cl)c1)c1cccc(O)c1` (centres undefined), the inhibition was 1.6% (inactive).

For `CCO[C@@H]1OC(C(=O)Nc2ccccc2)=C[C@H](c2ccc(C(F)(F)F)cc2)[C@H]1CCCO`, the inhibition is 3.16% (inactive).

Turning to `Cc1occc1-c1nnc(SCC(=O)c2c(N)n(Cc3ccccc3)c(=O)n(C)c2=O)n1C`, the inhibition is 4.82% (inactive).

As for `CCCC(=O)Nc1ccc(C(=O)NN=C(C2CC2)C2CC2)cc1`, the inhibition was -2.7% (inactive).

As for `CCCSc1nnc(CSc2nc3nc(C)cc(C)n3n2)o1`, the inhibition is -11.4% (inactive).

As to `CCCCSc1nnc(CSc2nc3nc(C)cc(C)n3n2)o1`, the inhibition is 8.33% (inactive).

In the case of `Cc1cc2nc(N)sc2cc1[N+](=O)[O-]`, the inhibition is -4.98% (inactive).

In the case of `Oc1ccc(/C=C/c2nc(-c3ccccc3O)n(-c3ccccc3)n2)cc1`, the inhibition is 21.6% (inactive).

`COc1ccc(/C=C/c2nc(-c3ccccc3O)n(-c3ccccc3)n2)cc1`: the inhibition is -4.12% (inactive).

Regarding `O=C(Nc1ccc(Nc2ccncc2)cc1)c1ccc([N+](=O)[O-])cc1`, the inhibition is -0.61% (inactive).

With `O=C(Nc1ccc(Nc2ccncc2)cc1)c1ccc(Nc2ccnc3ccc([N+](=O)[O-])cc23)cc1`, the inhibition was -3.41% (inactive).

For the molecule `COc1ccc(-c2nc(-c3cccc(C)c3)nc(N3CCN(C)CC3)c2C#N)cc1`, the inhibition is 6.59% (inactive).

On to `COc1ccc(-c2nc(-c3ccccc3)nc(N3CCN(C)CC3)c2C#N)cc1`, for which the inhibition was 9.82% (inactive).

`COc1cccc(-c2nc(N3CCN(C)CC3)c3ccccc3n2)c1O`: the inhibition is 10.5% (inactive).

For `CN1CCN(c2nc(-c3ccccc3)nc(-c3ccccc3)c2C#N)CC1`, the inhibition is 20.2% (inactive).

Consider `N#Cc1c(-c2ccccc2)nc(-c2ccccc2)nc1N1CCOCC1`, for which the inhibition is -9.91% (inactive).

Take `COc1ccc(-c2nc(-c3ccccn3)nc(N3CCN(C)CC3)c2C#N)cc1`: the inhibition is 1.76% (inactive).

Take `O=C(COC(=O)c1ccco1)Nc1ccccc1`: the inhibition is -8.55% (inactive).

As to `CC(=O)c1sc(=S)n(-c2ccccc2)c1C`, the inhibition is 7.39% (inactive).

Regarding `O=C(Cn1cnc2c(cnn2-c2ccc(F)cc2)c1=O)N1CCN(c2ccccc2F)CC1`, the inhibition is 3.88% (inactive).

Take `O=S(=O)(c1ccc(-c2csc(-c3cccnc3)n2)cc1)N1CCOCC1`: the inhibition was 3.97% (inactive).

Consider `NC(=O)NC(=O)COC(=O)c1ccccc1OCc1ccc(F)cc1`, for which the inhibition is 4.1% (inactive).

Consider `CN(C)S(=O)(=O)c1cc(NC(=O)CN2CCCc3ccccc32)ccc1Cl`, for which the inhibition is -10.6% (inactive).

`O=C(CN1CCN(S(=O)(=O)c2ccc(Cl)cc2)CC1)Nc1ccc(F)cc1F`: the inhibition was 6.43% (inactive).

As to `O=C(Cc1nnc(NC(=O)Nc2ccc(Cl)cc2)s1)NCc1ccccc1`, the inhibition is -0.51% (inactive).

Consider `CCOc1ccc(NC(=O)Cc2ccccc2)cc1`, for which the inhibition was 5.27% (inactive).

On to `O=C(CSc1ncn[nH]1)Nc1ccc(OCc2ccccc2)cc1`, for which the inhibition is 47.3% (inactive).

In the case of `CC(=O)OCC(=O)Nc1ccc(Br)c(C)c1`, the inhibition is 21.6% (inactive).

Consider `Cc1nc(SCC(=O)Nc2ccccn2)n[nH]1`, for which the inhibition was -3.41% (inactive).

Regarding `Cc1cccc(NC(=O)CCN2C(=O)C3C4C=CC(C4)C3C2=O)c1` (centres undefined), the inhibition is 3.17% (inactive).

Take `CCOC(=O)C(=O)Nc1ccc(OCc2ccccc2)cc1`: the inhibition is 12.6% (inactive).

With `CCOCC(=O)Nc1ccc(C)c(Cl)c1`, the inhibition was 76.9% (inactive).

`O=C(CCN1C(=O)C2C3C=CC(C3)C2C1=O)Nc1ccc2c(c1)OCO2` (centres undefined): the inhibition is -1.34% (inactive).

`O=C(CSc1ncccn1)Nc1ccc2c(c1)CCC2`: the inhibition is 76% (inactive).

`CCOC(=O)c1sc(=S)n(C)c1NC(=O)c1ccc(C(C)(C)C)cc1`: the inhibition is 79.7% (inactive).

For the molecule `Oc1ccc(-c2nc3ccccc3s2)cc1`, the inhibition was 59.6% (inactive).

Turning to `CCCOc1ccc(C(CC(=O)O)NC(=O)c2ccc3c(c2)OCO3)cc1` (centres undefined), the inhibition is 3.69% (inactive).

As to `COc1ccc(-c2ocnc2C(=O)N2CCN(C(c3ccccc3)c3ccccc3)CC2)cc1`, the inhibition is -4.16% (inactive).

In the case of `O=C(NNC(=O)C1CCCO1)c1ccccc1Cl` (centres undefined), the inhibition was -7.82% (inactive).

Regarding `CCN(CC)S(=O)(=O)c1ccc(-c2nnc(SCC(=O)N3c4ccccc4CC3C)n2CC)cc1` (centres undefined), the inhibition was 5% (inactive).

Take `CCC(CC)c1nnc(NC(=O)CCCN2C(=O)c3ccccc3C2=O)s1`: the inhibition was -6.94% (inactive).

Turning to `O=C(CN1CCCC1)Nc1ccc(OCc2ccccc2)cc1`, the inhibition is -0.61% (inactive).

`O=C(CN1CCN(c2ccccc2)CC1)Nc1ccc(OCc2ccccc2)cc1`: the inhibition is -8.11% (inactive).

In the case of `COc1ccc(CNC(=O)C2Cc3ccccc3CN2C(=O)c2ccco2)cc1` (centres undefined), the inhibition is -0.615% (inactive).

Take `COCCNC(=O)c1ccc(CS(=O)(=O)c2ccc(C)cc2)o1`: the inhibition is -5.24% (inactive).

Take `COC(=O)c1ccc2nc(NC(=O)CN3C(=O)CCC3=O)sc2c1`: the inhibition is -25.1% (inactive).

Turning to `Cc1ccc(SCCNC(=O)c2ccc(C)c([N+](=O)[O-])c2)cc1`, the inhibition is -5.78% (inactive).

As for `Cc1ccc(C(=O)NCCSC(C)(C)C)cc1`, the inhibition is 2.64% (inactive).

In the case of `Cc1ccc2c(c1)-c1[nH]c(=S)ncc1CS2`, the inhibition was 3.39% (inactive).

Regarding `COc1ccc(-c2cc(C(F)(F)F)nc(SCC(=O)NCc3cccs3)n2)cc1OC`, the inhibition is 0.43% (inactive).

As to `Cc1cc(OCC(=O)N(Cc2ccco2)C2CCS(=O)(=O)C2)ccc1Cl` (centres undefined), the inhibition was -8.25% (inactive).

Turning to `O=C(COC(=O)/C=C/c1ccc(F)cc1)NCc1ccco1`, the inhibition was -4.03% (inactive).

For `O=C(CCCn1cc([N+](=O)[O-])cn1)NC1CCCCCC1`, the inhibition was 5.99% (inactive).

As for `CS(=O)(=O)c1cccc(C(=O)NCc2ccc(F)cc2)c1`, the inhibition was 9.82% (inactive).

In the case of `Cc1nn(Cc2c(Cl)cccc2Cl)c(C)c1NC(=O)c1cnn2c(C(F)F)cc(-c3ccccc3)nc12`, the inhibition is 49.7% (inactive).

In the case of `Cc1ccc(-c2cc(C(F)F)n3ncc(C(=O)Nc4c(C)nn(Cc5c(Cl)cccc5Cl)c4C)c3n2)cc1`, the inhibition was 57.7% (inactive).

On to `COc1ccccc1NC(=O)CSC1=NCCN1`, for which the inhibition is -6.91% (inactive).

For `C=CCN1CN(S(=O)(=O)c2cccs2)c2nc3ccccc3nc21`, the inhibition was -3.39% (inactive).

In the case of `Cc1cccc(C(C)(C)C)c1OCCn1ccnc1`, the inhibition was -11% (inactive).

As to `Clc1ccccc1OCCCCn1ccnc1`, the inhibition is 2.53% (inactive).

For the molecule `Cc1ccccc1OCCCCCn1ccnc1`, the inhibition is 5.71% (inactive).

With `Cc1ccc(C)c(OCCCCCn2ccnc2)c1`, the inhibition was -10.5% (inactive).

As for `COc1ccccc1NC(=O)N1CCN(CCc2ccccc2)CC1`, the inhibition was -2.85% (inactive).

Take `CC(=O)OCC1OC(OC(C)=O)C(NC(=O)c2cccnc2)C(OC(C)=O)C1OC(C)=O` (centres undefined): the inhibition was -0.72% (inactive).

Regarding `CCCCN(C(=O)c1cc2ccccc2o1)c1c(N)n(CC(C)C)c(=O)[nH]c1=O`, the inhibition is 9.87% (inactive).

For the molecule `COc1cccc(N=Nc2c(N)[nH]n3c(=O)c4c(nc23)CCCC4)c1`, the inhibition was 19.3% (inactive).

Consider `Cc1[nH]n2c(=O)c3c(nc2c1-c1cccc2ccccc12)CCC3`, for which the inhibition was -8.68% (inactive).

For `COc1ccc(-c2c(C)[nH]n3c(=O)c(Cc4ccccc4)c(C)nc23)cc1OC`, the inhibition was 38.6% (inactive).

On to `COc1ccc(-c2c(C)[nH]n3c(=O)c(Cc4ccccc4)c(C)nc23)cc1`, for which the inhibition is 70.9% (inactive).

With `Cc1ccc(-c2[nH]n3c(=O)c4c(nc3c2C)CCCC4)cc1`, the inhibition was 5.52% (inactive).

On to `O=c1c2c(nc3c(-c4ccccc4)c[nH]n13)CCC2`, for which the inhibition is 2.63% (inactive).

Take `Nc1[nH]n2c(=O)c3c(nc2c1N=Nc1ccccc1)CCCC3`: the inhibition is 79.3% (inactive).

In the case of `O=c1c2c(nc3c(-c4ccccc4)c[nH]n13)CCCC2`, the inhibition is 14.2% (inactive).

Regarding `CC(=O)Nc1ccc2c(CSc3nnc(-c4cccnc4)n3-c3ccc(C)cc3C)cc(=O)oc2c1`, the inhibition was -5.62% (inactive).

As to `Cc1ccc(CNC(=O)CSc2nc(C)cc(C)c2C#N)cc1`, the inhibition is -9.02% (inactive).

In the case of `C/C(=N\NC(=O)C1(C)NC(C)(C)Cc2ccccc21)c1ccccc1` (centres undefined), the inhibition was 1.17% (inactive).

For `COc1ccc(C(=O)Nc2ccc(N3CCN(c4ccc(OC)cc4)CC3)c(C#N)c2)cc1`, the inhibition is -7.83% (inactive).

Turning to `COc1ccc(-n2c(=S)[nH]c3cc(C(=O)NCCCN4CCCC4=O)ccc3c2=O)cc1OC`, the inhibition was -1.47% (inactive).

As to `CC(=O)COC(=O)CNC(=O)c1ccc(Br)cc1`, the inhibition was -5.11% (inactive).

Consider `Cc1cccc(N(Cc2cc3ccccc3[nH]c2=O)C(=O)c2ccco2)c1C`, for which the inhibition is 4.31% (inactive).

Turning to `COc1ccc(NC(=O)CCOc2ccccc2)c(OC)c1`, the inhibition was -0.51% (inactive).
